From PubChem BioAssay
NS1 function inh: inhibitors of influenza NS1 protein function; Potency, µM (doses to about 46.1 µM), inactives show at the highest dose activity, positive = more growth; hit rate 0.4% among 270,000; AID 2326; calls by dose curve; note: actives are rising curves; nearly all actives have a fitted effect of over 50% in size
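OD600 was taken as the measure of yeast growth restored by compound in an NS1-expressing S. cerevisiae strain. Cells had been washed out of glucose medium and diluted 1:100 into galactose -URA medium, pH 6.0.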
Cruzain Triton: inhibitors of Trypanosoma cruzi cruzain with detergent. hit rate 0.43% among 200,000. Potency, µM, for the others: max response, negative = inhibition, actives largely listed as inhibitors. purified cruzain, Z-FR-AMC fluorescence, 0.01% Triton. P25779;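 note: plate controls were neutral wells for no effect and buffer without enzyme for full effect; nearly all actives have a fitted effect of over 40% in size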
Target sequence (P25779 123-467 limits assumed): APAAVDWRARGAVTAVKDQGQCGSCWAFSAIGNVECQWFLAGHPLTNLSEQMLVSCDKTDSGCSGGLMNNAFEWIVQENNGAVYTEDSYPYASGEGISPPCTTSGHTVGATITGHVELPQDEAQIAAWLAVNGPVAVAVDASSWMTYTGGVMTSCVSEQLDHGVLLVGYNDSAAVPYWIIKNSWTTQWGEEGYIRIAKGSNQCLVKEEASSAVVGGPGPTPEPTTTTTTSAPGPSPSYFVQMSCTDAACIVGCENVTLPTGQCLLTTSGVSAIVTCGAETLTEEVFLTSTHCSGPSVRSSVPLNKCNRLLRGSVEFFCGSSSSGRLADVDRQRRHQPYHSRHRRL
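Steps: dispense cruzain (1.5 nM final) in acetate buffer pH 5.5 with DTT and 0.01% Triton X-100; pin-transfer compounds; incubate 15 min RT; add Z-FR-AMC (2 uM final); read fluorescence every 30 s, using the 60 s intensity change.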
Cruzain noTriton: blocks cruzain activity in detergent-free assay; hit rate 2.3% among 200,000; purified cruzain, Z-FR-AMC fluorescence, no detergent; Potency, µM, for inactives: max response, negative = inhibition, actives largely listed as inhibitors; AID 1476;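 note: plate controls were enzyme without inhibitor for no effect and buffer without enzyme for full effect; nearly all actives have a fitted effect of over 40% in size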
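Detergent-free condition (0.00005% Triton X-100) in acetate buffer pH 5.5 with DTT. 1.5 nM enzyme and compound were pre-mixed 15 min, then 2 uM Z-FR-AMC substrate added; reaction progress from fluorescence change between first and third reads (60 s).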
Starred values were filed as active, the others as inactive; ? = inconclusive; . = no result given. Only a selection was taken, and hits are over-represented in it overall. Unless noted, calls come from the whole dose curve; as a rule, active = well fitted curve in the direction sought with a large enough effect; inconclusive = small, poorly fitted or top-dose-only effect, or another doubt; inactive = no such curve, though single readings can be large; an effect the other way counts as inactive or inconclusive. Potency is the fitted concentration of half-maximal effect.

SMILES | NS1 function inh | Cruzain Triton | Cruzain noTriton
Fc1ccc(Nc2ncncc2-c2ccoc2)cc1 | . | 3% | 1%
COc1ccc(C(=O)Nc2nnc(S(=O)(=O)N3CCN(c4ccc(F)cc4)CC3)s2)cc1 | . | 0% | -25%
Cc1ccc(S(=O)(=O)c2c(Nc3ccccc3)sc(C(=O)c3ccc4c(c3)OCO4)c2N)cc1 | . | -4% | 7.9µM*
CCOc1ccc(-n2c(Cc3cc(=O)[nH]c(=O)[nH]3)nnc2SC(C)C)cc1 | ? | 0% | 4%
O=C(On1c(-c2ccccc2)nc2ccccc2c1=O)c1ccco1 | -171% | 28µM* | ?
O=C(CSCc1ccccc1)N/N=C/c1ccccc1OCc1ccccc1 | -24% | -1% | 1%
O=C(NCc1cccc(Cl)c1)c1cc2ccc3cccnc3c2[nH]1 | . | -6% | -20%
Cc1ccc(CNC(=O)C(=O)Nc2c3c(nn2-c2ccc(F)cc2)CSC3)cc1 | . | -1% | 13µM*
COC(=O)c1ccc(NC(=O)c2cc(S(=O)(=O)N3CCc4ccccc43)cn2C)cc1 | . | -11% | -3%
O=C(Nc1ccc(Br)cc1F)C1CCCN(S(=O)(=O)c2cnc[nH]2)C1 (stereo not given) | ? | 3% | 3%
O=C(Cn1cnc2c(oc3ccccc32)c1=O)Nc1ccccc1C(F)(F)F | . | -9% | -24%
O=Nc1c(O)[nH]c2ccccc12.[Cu].[O-]/N=C1/C(=[OH+])Nc2ccccc21 | -6% | 0% | 6%
COC(=O)c1c(NC(=O)CS(=O)(=O)c2ccc(C)cc2)sc2c1CCCC2 | . | -8% | ?
CN(C)c1ccc(CNC(=O)CN2CCSc3ccc(S(=O)(=O)N(C)C)cc32)cc1 | . | -4% | -1%
CC(C)C[C@H](NC(=O)C1OC1C(=O)O)C(=O)NCCCCN=C(N)N (stereo not given in full) | -6% | 0.079µM* | 0.04µM*
COc1cc2c(C#N)c(N3CCCCC3)nc(N)c2c(N)n1 | -69% | -13% | -28%
O=C(c1ccc2c(c1)OCO2)c1cn(Cc2ccc(Cl)cc2)c2ccc(F)cc2c1=O | . | -3% | 25µM*
Cc1ccccc1Nc1c(-c2ccc(N3CCOCC3)cc2)nc2ccc(Br)cn12 | . | -5% | -14%
C=CC(C1=CC(=O)C(OC)=CC1=O)c1ccc(O)cc1 (stereo not given) | . | -2% | -6%
Cc1[nH]c2ccccc2c1/C=C/c1nc2ccccc2c(=O)n1-c1ccc([N+](=O)[O-])cc1 | 14% | 1% | 25µM*
C=CCOC(=O)N[C@H](/C(C(=O)OC)=C(\C)NCc1ccccc1)c1cccc(F)c1 | . | 4% | -8%
Cc1[nH]c2ccccc2c1C(=O)CN1CCN(c2ccc(Cl)cc2)CC1 | -2% | . | .
Cc1ccc(S(=O)(=O)Nc2ccc3c(c2)c2c(n3S(=O)(=O)c3ccc(C)cc3)CCCC2=O)cc1 | 15% | -5% | 7.9µM*
Cc1cc(NC(=O)c2ccc(NC(=O)CCS(=O)(=O)c3cccs3)cc2)ccc1Br | . | -3% | ?
Cc1cccc(N2CCN(S(=O)(=O)c3ccc(-c4cc(C(F)(F)F)on4)s3)CC2)c1C | . | 3% | -18%
SMILES | NS1 function inh | Cruzain Triton | Cruzain noTriton
CCOC(=O)c1c(NC(=O)C2CCN(S(=O)(=O)c3cccs3)CC2)sc(C)c1C | -13% | -4% | -18%
CCc1ccc(NS(=O)(=O)c2ccc3[nH]cc(C(=O)NCCc4ccccc4)c(=O)c3c2)cc1 | . | -1% | 7.9µM*
COc1ccc(-n2nc(C(=O)N3CCCCC3)c3c4ccccc4n(C)c3c2=O)cc1Cl | . | 0% | 2%
COc1ccc(-c2nc(-c3ccccc3)c(-c3cc([N+](=O)[O-])ccc3C)[nH]2)cc1O | 21% | -4% | 7%
CCOC(=O)c1cc(-c2ccccc2)sc1NC(=O)C(C)N1C(=O)c2ccccc2C1=O (stereo not given) | 12% | -5% | 25µM*
CCOC(=O)c1sc(-c2ccccc2)cc1N | -11% | -12% | -8%
O=C1c2cccnc2-c2ncccc21 | 1% | -3% | -4%
Cc1ccc(CC(Cc2nc3ccccc3[nH]2)c2nc3ccccc3[nH]2)cc1 (stereo not given) | . | -4% | 13%
Cc1ccc(-c2cn(-c3cccc(Cl)c3)c(S(=O)(=O)CC(=O)Nc3ccccc3F)n2)cc1 | . | -15% | 16µM*
O=C(CN1CCN(c2nc(-c3ccc(F)cc3)cs2)CC1)Nc1ccc2c(c1)OCO2 | ? | -5% | 25µM*
CCn1c(SCC(=O)Nc2sc3c(c2C#N)CCCC3)nnc1-c1ccncc1 | 4% | -10% | ?
Cc1cccc(NC(=O)Cn2c(=O)n(Cc3ccc(C(=O)NCc4ccc5c(c4)OCO5)cc3)c(=O)c3ccccc32)c1 | . | 6% | 4µM*
Cc1ccc(Cl)c(OCC(=O)Nc2ccc3c(c2)OCCO3)c1 | -6% | -1% | -6%
COc1ccc(/C=C\c2onc(C)c2S(=O)(=O)N2CCC(C(=O)Nc3cccc(Cl)c3)CC2)cc1 | . | -3% | 7.9µM*
CC(C)(C)C1CCc2onc(C(=O)Nc3cnn(Cc4ccc(F)cc4)c3)c2C1 (stereo not given) | -7% | 0% | 13%
CCOc1ccc(C(=O)Nc2cccc(NC(=O)c3ccc(C(C)(C)C)cc3)c2)cc1Br | . | 1% | 7.9µM*
COC(=O)c1ccc(C(NC(=O)OCc2ccccc2)/C(=C/[C@@H](C)C(=O)NCc2cc(C)n(C)n2)c2cccnc2)cc1 (stereo not given in full) | . | -6% | -9%
N#Cc1c(NC(=O)CSc2ncnc3sccc23)oc(-c2ccco2)c1-c1ccco1 | 4% | -12% | 25µM*
COc1ccc(NC(=O)C(=O)N/N=C/c2cc(C)n(-c3cccc(Cl)c3Cl)c2C)c(OC)c1 | 11% | -4% | 13µM*
O=C(NCc1ccco1)c1ccc2c(c1)N(Cc1cccc(Cl)c1)C(=O)c1ccccc1S2(=O)=O | . | -4% | ?
O=c1c2ccccc2nc(SCc2cc([N+](=O)[O-])cc3c2OCOC3)n1-c1ccccc1 | 3% | -2% | 13µM*
COc1cccc(Cn2c(=O)c(-c3cccc(F)c3)nc3cncnc32)c1 | . | 2% | -3%
O=C(N/N=C/c1c(O)n(-c2ccccc2Cl)c(=O)c2ccccc12)C1COc2ccccc2O1 (stereo not given) | 3.5µM* | -10% | 12%
COc1ccc(C(=O)NC(=S)Nc2ccccc2N2CCOCC2)cc1Br | 24% | -7% | ?
COc1cc2c(cc1NC(=O)CN1CCN(S(=O)(=O)c3ccccc3F)CC1)oc1ccccc12 | 5% | 1% | 25µM*
SMILES | NS1 function inh | Cruzain Triton | Cruzain noTriton
COc1ccc(C(=O)Nc2ccccc2-c2nnn(CC(=O)N3CCOCC3)n2)cc1 | 1% | . | .
COc1cc(OC)c(NC(=O)c2noc3c2CSc2ccccc2-3)cc1Cl | . | -8% | -3%
Cc1ccc(OCC(=O)NC(=S)Nc2ccc3c4c(cccc24)CC3)cc1 | 3% | -12% | ?
N#Cc1cc(-c2ccccc2)nc(Oc2ccccc2)n1 | -21% | 16µM* | -25%
O=C(Nc1ccc2c(c1)OCO2)Nc1ccc(Cl)cc1Cl | -2% | 6% | 25µM*
CCOC(=O)c1c(-c2ccccc2)oc2ccc(NS(=O)(=O)c3ccc(C)cc3C)cc12 | . | -1% | 16µM*
CN(C)c1ncc2nc(-c3ccc(F)cc3)c(=O)n(C[C@H]3CCCO3)c2n1 | . | 2% | 8%
Cc1ccc(C)c2sc(NC(=O)c3nc4ccccc4s3)nc12 | 19% | -1% | 10µM*
Cc1ccc(C(=O)N/C(=C\c2ccc(Cl)cc2)C(=O)NC2CCCCC2)cc1 | . | -1% | 4%
